From ChEMBL document CHEMBL4513216, “Probing the Open Global Health Chemical Diversity Library for Multistage-Active Starting Points for Next-Generation Antimalarials” (ACS Infect Dis, 2020)
Screen size: about 69,000 compounds; about 8,600 (12%) showed an effect of 50% or more. The list comes from a sample in which strong results are over-represented; it also holds similar structures and randomly drawn compounds.

The compounds below were run on Plasmodium berghei (assay: Screen against P. berghei liver stage (PbLuc), transformed with Luciferase, at 10uM). Conditions: tested at 10 uM.
Assay type: functional, HepG2

SMILES | INHIBITION [%]
O=C1CCN(C(=O)c2csc(-c3ccc(C(F)(F)F)cc3)n2)CCN1 | -1.26
Cc1ccc(CN[C@@H]2COC[C@H]2Cc2cc(C)no2)cc1 | -22.6
CCO[C@H]1C[C@@H](O)C12CCN(C1Cc3ccccc3C1)CC2 | 50.3
CCN1CCC2(CC1)CN(CCO)c1ccccc12 | -7.94
CN1CCCC[C@@H]2[C@H]1[C@@H](c1ccccc1)CCN2S(=O)(=O)N1CCCC1 | 61.7
CCC=C(C)C(=O)N1CSCC1C(=O)NC1=NCCS1 (stereo unspecified) | 7.58
COCCCN1CCCN(C(C)C(=O)Nc2ccnn2C(C)C)CC1 (stereo unspecified) | 0.139
O=C([C@H]1CCCO1)N1CCc2ncc(CN3CCOCC3)n2CC1 | 22.9
Cc1cc(CN2CCOC(CNc3cccnn3)C2)no1 (stereo unspecified) | 7.12
O=C(c1cc[nH]n1)N1CC[C@@H]2CN(Cc3cccnc3)S(=O)(=O)[C@@H]2CC1 | 76.4
Cn1ncc2c1NC(=O)CC2c1ccc(Cl)cc1Cl (stereo unspecified) | 34
CC(C)c1nsc(N2CCC(OCCN3CCOCC3)CC2)n1 | 54.6
Cc1nc(C)n(CC2CN(Cc3nccs3)Cc3nccn3C2)n1 (stereo unspecified) | 8.03
Cc1cc(C)n(-c2cncc(N3CCN(C(=O)C(C)C)CC3)n2)n1 | 14
CC(=O)N[C@@H]1CN(C(=O)Cc2coc3cc(C)ccc23)C[C@H]1O | -5.8
COc1ccc(C)cc1C(=O)NC(CC(=O)O)c1cccs1 (stereo unspecified) | 52.3
CN1CCCCC1c1ncc2c(n1)CCN(Cc1ccc(Cl)c(F)c1)C2 (stereo unspecified) | 58.1
O=C(Nc1nncs1)N1CCC(CCO)CC1 | 66.6
O=C1CC(c2cccc(Cl)c2)c2snc(C(=O)O)c2N1 (stereo unspecified) | 55.7
O=C(c1cnccn1)N1CCc2ncc(CN3CCOCC3)n2CC1 | 48.6
Cc1nc(CN(C)C2CCN(Cc3ccc(C(N)=O)cc3)C2)no1 (stereo unspecified) | -27.8
CSc1ncccc1C(=O)N1C[C@@H]2CC[C@H]1CN(c1cnccn1)C2 | 0.139
Cc1nn(C2CCCCC2)c2nc(C(C)(C)CN3CCOCC3)[nH]c12 | -16.9

SMILES | INHIBITION [%]
COc1cc(Cl)c(NC(=O)c2cc3c([nH]c2=O)CCCC3=O)cc1OC | 43.6
O[C@H]1[C@H](n2cc(-c3ccccn3)nn2)c2ccccc2C12CCNCC2 | -110
CNC(=O)N1CC[C@@H]2CN(Cc3cccc(OC)c3)S(=O)(=O)[C@@H]2CC1 | 63.8
O=c1c2c[nH]c(N3CCOCC3)nc-2cn1-c1ccc2c(c1)OCO2 | -21.5
Cc1noc(C)c1CN1CCn2c(CN3CCN(C)CC3)cnc2C1 | 21.6
O=c1c(Cc2ccccc2)c(O)ccn1CCc1ccccc1 | 56.2
CC(C)c1cccc(S(=O)(=O)NCCCN2CCC(O)CC2)c1 | 62.3
CNC(=O)[C@@H](c1ccccc1F)N1CCC[C@H]1C(=O)NC1CCCC1 | -49.3
Cc1nn(C)c(C)c1CCC(=O)N1CCCC(n2cccn2)C1 (stereo unspecified) | 16.9
NC(=O)C1(c2cnccn2)CCCN1Cc1ccc(Cl)c(F)c1 (stereo unspecified) | -6.3
Cc1nnsc1C(=O)NCc1cccnc1N(C)Cc1ccccc1 | 44.6
CCc1nnc2n1CCN(C(=O)C(C)Oc1cccc(C#N)c1)C2 (stereo unspecified) | -15
Cc1nc(CN2CCN(C(=O)c3ccnc(N(C)C)c3)CC2)cs1 | 43.2
Cn1cccc1C(=O)N1CCC2(CCN(C(=O)c3cccnc3)C2)CC1 | 37.6
COCCN1CCC2(CC1)CC(N1CCOCC1)c1cc(C)ccc12 (stereo unspecified) | 87.4
Cc1nc(CN(C)C2CCN(CCc3cccs3)C2)no1 (stereo unspecified) | 39.2
CC(C)(C)OC(=O)N[C@@H]1C[C@@H](O)CN(C(=O)c2cccc(F)c2)C[C@H]1O | 4.41
O=C(NCc1cc[nH]n1)N1CCCC(N2CCCC2)C1 (stereo unspecified) | 16.9
Cc1ncsc1COC(=O)c1cccc2c1OCCO2 | 77.9
COc1cccc(-c2cnc(CNC(C)(C)c3nc(C)cs3)o2)c1 | -16
Cc1cc(=O)n(CC(=O)NC2CCCCC2)c2ccccc12 | 70.1
COc1ccc(C[C@H]2CN(C(=O)CN(C)C)CC[C@H]2OC)cc1 | 41.6
CCn1cc(S(=O)(=O)NC2(CN3CCOCC3)CCCCC2)c(C)n1 | -10.5

SMILES | INHIBITION [%]
CCC1(CC)Cc2ccccc2-c2nc(NCCCO)[nH]c(=O)c21 | 62.3
CC(=O)NCCNC(=O)Nc1cccc(Cl)c1SC(F)F | 46.4
CCc1ncc(C(=O)N2CC[C@H]3CC[C@@H](C2)N3C)cn1 | 61.4
Cc1noc(C)c1CNC(=O)Nc1ccc(N2CCSCC2)cc1 | 7.93
c1cnn(CC2CCCCN2c2ncnc3sccc23)c1 (stereo unspecified) | 18.2
CCCNS(=O)(=O)c1cc2c3c(c1)c(C)cc(=O)n3CCC2 | 22.85
Cc1nc([C@@H]2C[C@@H]3CCN(C(=O)Cc4cccs4)C[C@H]3O2)no1 | 11.6
CC1c2ncc(Cn3cccn3)n2CCN1Cc1ccccn1 (stereo unspecified) | 58.4
Cc1cccc(CN2CCCC2c2cccc(CCC(=O)O)n2)c1 (stereo unspecified) | 51.5
CC(=O)N1CCCC(c2nc(N(C)C)ncc2-c2cccc(F)c2)C1 (stereo unspecified) | 74.9
CC(C)(C)NC(=O)CN1CCCN(Cc2cc(C#N)ccc2F)CC1 | -24.9
CN1Cc2ccccc2CC2(CCN(CCO)CC2)C1=O | -9.23
CCN1CCC2(CC1)CC(NC(=O)NC)c1cc(C)ccc12 (stereo unspecified) | -25
O=C(c1cscn1)N1CCC2(COc3ncccc3S(=O)(=O)N2)C1 (stereo unspecified) | 48.2
Cc1ncc(C)c(N2CCC(Cc3ccc(Cl)cc3)(C(=O)O)CC2)n1 | 12.7
Cc1cnn(CCCNC(=O)NCCC(=O)Nc2ccccc2)c1 | 22.6
COc1ccc(CCC(=O)N2CCNCC2C(=O)N2CCCC2)cc1 (stereo unspecified) | 32.1
Cc1cc(C)c(CNC(=O)c2ccc3c(c2)CCC3)c(=O)[nH]1 | 50.3
CN(Cc1ccco1)C(=O)CN1CCOC(Cn2cccn2)C1 (stereo unspecified) | -53.5
CC(C)CNc1nc2c(cc1C(=O)NCC1CC1)CCNCC2 | 94.5
O=C(NC1COC2(CCN(Cc3cccs3)CC2)C1)c1ccccn1 (stereo unspecified) | 20.9
CCOc1cc(C(=O)N2CCN(CC)CC2)cc2occc12 | 9.32
Cn1ccc(C(=O)N2CCN(c3nccs3)CC2)cc1=O | 28.8

SMILES | INHIBITION [%]
Cn1cc(-c2cnc3n2CCC32CCN(S(C)(=O)=O)CC2)cn1 | -26.1
CCc1cc(N2CCCC(CC)(C(=O)O)C2)nc(N2CCOCC2)n1 (stereo unspecified) | 39.6
Cc1ncc(CN(C)c2nc3c(cnn3C(C)(C)C)c(=O)[nH]2)s1 | 30.8
CCCn1ncc(CN2C[C@@H]3CCCN3C[C@@H]2Cc2ccccc2)c1C | 29.3
CC(C)c1nnc(NC(=O)N(C)Cc2ccc(C(N)=O)cc2)s1 | 22.5
COc1cccc(CCC(=O)N2CCN(CC(C)(C)O)CC2)c1 | 4.3
FC(F)(F)c1ccc2nc([C@H]3CCN(C4CCCCC4)C3)[nH]c2c1 | 73.7
CCOc1ccccc1CNS(=O)(=O)c1ccc2c(c1)CCCC(=O)N2 | 19.4
Cc1cn2c(n1)CCC(NC(=O)c1ccc(CS(C)(=O)=O)o1)C2 (stereo unspecified) | 13.1
COCC1CN(Cc2cc(C)on2)Cc2cnn(C)c21 (stereo unspecified) | -13.7
OC1(CNCc2ccc(F)c(C(F)(F)F)c2)CCOC1 (stereo unspecified) | 3.69
CCOCCNC(=O)c1cccnc1N1CCCC1c1ccccn1 (stereo unspecified) | -31
CNc1ccnc(NCCC(=O)Nc2ccccc2C)n1 | 28.4
Cc1n[nH]c(C)c1CC(=O)NCCc1ccccc1 | 52.5
O=C(Nc1ccc2c(c1)OCO2)N1CCN(CCn2cccn2)CC1 | 42.8
CN(C(=O)NCc1nccn1CCc1ccccc1)C1CCC1 | -4.63
Fc1ccc(C(CNc2ccncn2)N2CCCC2)cc1 (stereo unspecified) | 45
CCS(=O)(=O)N1CCC2(CC1)CC(Oc1ccccn1)CO2 (stereo unspecified) | 0.547
CC(C)c1cnc(CN(C)C2CCN(CCn3cc(C#N)cn3)C2)o1 (stereo unspecified) | -6.44
COC(=O)CC(NC(=O)c1ccccc1OC)c1cccs1 (stereo unspecified) | 40
CC(C)NC(=O)[C@@H]1CN(C)C[C@]12COc1ccc(F)cc1C2=O | 12.515
Cc1ccc(C(=O)NC2CCN(C(=O)Nc3ccccn3)CC2)s1 | -21.9
COc1cc(CNCCn2cccn2)c2c(c1)CC(C)O2 (stereo unspecified) | 75.2

SMILES | INHIBITION [%]
Cc1cnn(CC(C)NCc2ccc(OCc3cscn3)cc2)c1 (stereo unspecified) | -11.4
Cc1csc(N2CCCN(C(=O)c3occc3C)CC2)n1 | 46.2
Cc1ccsc1CN(C)Cc1nc2c(cnn2C)c(=O)[nH]1 | 26.3
Cc1cccc(CNc2cncc(-n3cccn3)n2)c1 | 47.6
CC(NCc1cnc(N2CCN(C)CC2)nc1)c1ccc(F)cc1 (stereo unspecified) | 26.5
COCCCC1(CO)CCCN(Cc2ccc(F)c(OC)c2)C1 (stereo unspecified) | -58.9
N#Cc1ccc(C(=O)N2CCCSCC2CN2CCCC2)cc1 (stereo unspecified) | 40.8
Cc1ccc(OCCN2CCC(c3ccnn3CCO)CC2)cc1 | 19.6
CC(C)CCc1n[nH]c(C(=O)O)c1Br | 11.7
CC(C(=O)Nc1ccc(Cl)cn1)n1ccc(C(F)(F)F)n1 (stereo unspecified) | 42.4
CCC(c1ccc(F)cc1)S(=O)(=O)CCO (stereo unspecified) | 15.9
CN(C(=O)Cc1ccc(NC(=O)NC2CC2)cc1)c1ccccc1 | 8.845
Cc1cnn(CCCNC(=O)NCCS(=O)(=O)Nc2ccccc2)c1 | -4.4
Cc1cc(C)c(CNC(=O)C2CCN(c3cnccn3)CC2)c(=O)[nH]1 | 12.255
Cc1nc2c(c(NCCc3nc4c(s3)CCCC4)n1)CCNCC2 | 25.8
Nc1cc(C(=O)N2CCCC3(C=Cc4ccccc4O3)CC2)ccn1 (stereo unspecified) | 34.8
COC(=O)c1cccn1C1CCN(Cc2cccc(C(N)=O)c2)CC1 | 45.1
CN(C)CCOCC1CN(C(=O)c2cccn2C)Cc2ccnn2C1 (stereo unspecified) | -7.59
COCC(=O)N1CCC(c2cc3ncccc3c(O)n2)CC1 | -27.4
